Laboratory results from PubChem BioAssay (EPA / NIEHS).
Activity calls are given as the source filed them. The calls were made as follows: active = hit-call score of the fitted dose curve at least 0.9, where 1 is the maximum; inactive = score below 0.9.

read-out: Alpha-fetoprotein (AFP) gene, AFP (gene 174); experiment: LTEA_HepaRG_AFP: Life Technologies and Expression Analysis (LTEA) Assay for Alpha-fetoprotein (AFP) gene using HepaRG (AID 2283472); settings: mRNA level, 48 h; actives raise or lower the signal;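 as to AC50: AFP transcript by TaqMan qRT-PCR normalized to ACTB GAPDH and POLR2A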
Summary of the method: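 Chemicals were tested on differentiated HepaRG cells for 48 hours at eight concentrations up to 100 uM, with 0.5% DMSO as vehicle. AFP expression was then quantified by qRT-PCR and analyzed for gain or loss relative to DMSO.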

SMILES	outcome	AC50
CC(=O)OCC(COC(C)=O)OC(C)=O	inactive	
CCCC(=O)O	inactive	
Cc1cc(Cc2ccc(N)c(C)c2)ccc1N	inactive	
CCCCC(CC)CO (centres undefined)	inactive	
CC1(C)C(=O)NC(=O)N1CO	inactive	
O=C(O)CC(O)(CC(=O)O)C(=O)O	inactive	
CCCCCCC(CCCCCCCCCCC(=O)OCC(COC(C)=O)OC(C)=O)OC(C)=O (centres undefined)	inactive	
NC1CCCCC1	inactive	
CC(C)(O)c1ccc(CNC(=O)c2cccnc2Oc2ccc(F)cc2)cc1	inactive	
C=CCCCCCCCCCCCC	inactive	
CC(C)OC(=O)C(C)(C)Oc1ccc(C(=O)c2ccc(Cl)cc2)cc1	inactive	
O=C(Oc1ccccc1)c1cccc(C(=O)Oc2ccccc2)c1	inactive	
CN(C)C(=O)NC1(c2ccccc2)CCN(CCC[C@]2(c3ccc(Cl)c(Cl)c3)CCCN(C(=O)c3ccccc3)C2)CC1	inactive	
O=C1OC(c2ccc(O)cc2)(c2ccc(O)cc2)c2ccccc21		77.4 µM (active)
CC(=O)OC1CC(C)OC(C)O1 (centres undefined)	inactive	
O=C(O)c1cccnc1	inactive	
NCCOCCOCCN	inactive	
O=C1O[C@H]([C@H](O)CO)C(O)=C1O	inactive	
CCN(CC)CCOc1ccc(C(=C(Cl)c2ccccc2)c2ccccc2)cc1		17.9 µM (active)
CCCCC(CC)COP(=O)(OCC(CC)CCCC)OCC(CC)CCCC (centres undefined)	inactive	
CC(=O)CC(c1ccccc1)c1c(O)c2ccccc2oc1=O (centres undefined)	inactive	
C/C=C/c1ccc(OC)cc1	inactive	
O=C(O)c1[nH]n(-c2ccc(S(=O)(=O)O)cc2)c(=O)c1N=Nc1ccc(S(=O)(=O)O)cc1	inactive	
Oc1ccc(O)cc1	inactive	
CC(C)c1cccc(C(C)C)c1	inactive	
NC=O	inactive	
CCc1nc(N)nc(N)c1-c1ccc(Cl)cc1		32.8 µM (active)
Cn1cnc2c1c(=O)[nH]c(=O)n2C	inactive	
CC(=O)[C@@]1(O)CC[C@H]2[C@@H]3CCC4=CC(=O)CC[C@]4(C)[C@H]3CC[C@@]21C		50 µM (active)
Cc1cn([C@H]2C=C[C@@H](CO)O2)c(=O)[nH]c1=O	inactive	

read-out: BCL2L11 (gene 10018); experiment: LTEA_HepaRG_BCL2L11: Life Technologies and Expression Analysis (LTEA) Assay for Bcl-2 (BCL2L11) gene using HepaRG (AID 2283473); settings: mRNA level, 48 h; actives raise or lower the signal
Summary of the method: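 Read-out is BCL2L11 transcript level by qRT-PCR, normalized to three housekeeping genes and fitted bidirectionally against 0.5% DMSO vehicle. HepaRG cells received chemicals for 48 h in serum-free induction medium, 100 uM down in half-log dilutions.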

SMILES	outcome	AC50
CC(=O)OCC(COC(C)=O)OC(C)=O	inactive	
CCCC(=O)O	inactive	
Cc1cc(Cc2ccc(N)c(C)c2)ccc1N	inactive	
CCCCC(CC)CO (centres undefined)	inactive	
CC1(C)C(=O)NC(=O)N1CO	inactive	
O=C(O)CC(O)(CC(=O)O)C(=O)O	inactive	
CCCCCCC(CCCCCCCCCCC(=O)OCC(COC(C)=O)OC(C)=O)OC(C)=O (centres undefined)	inactive	
NC1CCCCC1	inactive	
CC(C)(O)c1ccc(CNC(=O)c2cccnc2Oc2ccc(F)cc2)cc1	inactive	
C=CCCCCCCCCCCCC	inactive	
CC(C)OC(=O)C(C)(C)Oc1ccc(C(=O)c2ccc(Cl)cc2)cc1	inactive	
O=C(Oc1ccccc1)c1cccc(C(=O)Oc2ccccc2)c1	inactive	
CN(C)C(=O)NC1(c2ccccc2)CCN(CCC[C@]2(c3ccc(Cl)c(Cl)c3)CCCN(C(=O)c3ccccc3)C2)CC1	inactive	
O=C1OC(c2ccc(O)cc2)(c2ccc(O)cc2)c2ccccc21	inactive	
CC(=O)OC1CC(C)OC(C)O1 (centres undefined)	inactive	
O=C(O)c1cccnc1	inactive	
NCCOCCOCCN	inactive	
O=C1O[C@H]([C@H](O)CO)C(O)=C1O	inactive	
CCN(CC)CCOc1ccc(C(=C(Cl)c2ccccc2)c2ccccc2)cc1		76.5 µM (active)
CCCCC(CC)COP(=O)(OCC(CC)CCCC)OCC(CC)CCCC (centres undefined)	inactive	
CC(=O)CC(c1ccccc1)c1c(O)c2ccccc2oc1=O (centres undefined)	inactive	
C/C=C/c1ccc(OC)cc1	inactive	
O=C(O)c1[nH]n(-c2ccc(S(=O)(=O)O)cc2)c(=O)c1N=Nc1ccc(S(=O)(=O)O)cc1	inactive	
Oc1ccc(O)cc1	inactive	
CC(C)c1cccc(C(C)C)c1	inactive	
NC=O	inactive	
CCc1nc(N)nc(N)c1-c1ccc(Cl)cc1	inactive	
Cn1cnc2c1c(=O)[nH]c(=O)n2C	inactive	
CC(=O)[C@@]1(O)CC[C@H]2[C@@H]3CCC4=CC(=O)CC[C@]4(C)[C@H]3CC[C@@]21C	inactive	

read-out: Apolipoprotein A-V (APOA5) gene, APOA5 (gene 116519); experiment: LTEA_HepaRG_APOA5: Life Technologies and Expression Analysis (LTEA) Assay for Apolipoprotein A-V (APOA5) gene using HepaRG (AID 2283474); settings: mRNA level, 48 h; actives raise or lower the signal
Summary of the method: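 Readout is APOA5 transcript level by qRT-PCR on Fluidigm dynamic arrays, normalized to three housekeeping genes. HepaRG cultures received chemicals for 48 h at up to 100 uM (half-log steps, 0.5% DMSO), with gain or loss scored relative to DMSO.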

SMILES	outcome	AC50
CC(=O)OCC(COC(C)=O)OC(C)=O	inactive	
CCCC(=O)O	inactive	
Cc1cc(Cc2ccc(N)c(C)c2)ccc1N	inactive	
CCCCC(CC)CO (centres undefined)	inactive	
CC1(C)C(=O)NC(=O)N1CO	inactive	
O=C(O)CC(O)(CC(=O)O)C(=O)O	inactive	
CCCCCCC(CCCCCCCCCCC(=O)OCC(COC(C)=O)OC(C)=O)OC(C)=O (centres undefined)	inactive	
NC1CCCCC1	inactive	
CC(C)(O)c1ccc(CNC(=O)c2cccnc2Oc2ccc(F)cc2)cc1	inactive	
C=CCCCCCCCCCCCC	inactive	
CC(C)OC(=O)C(C)(C)Oc1ccc(C(=O)c2ccc(Cl)cc2)cc1		0.0432 µM (active)
O=C(Oc1ccccc1)c1cccc(C(=O)Oc2ccccc2)c1	inactive	
CN(C)C(=O)NC1(c2ccccc2)CCN(CCC[C@]2(c3ccc(Cl)c(Cl)c3)CCCN(C(=O)c3ccccc3)C2)CC1		21.3 µM (active)
O=C1OC(c2ccc(O)cc2)(c2ccc(O)cc2)c2ccccc21	inactive	
CC(=O)OC1CC(C)OC(C)O1 (centres undefined)	inactive	
O=C(O)c1cccnc1	inactive	
NCCOCCOCCN	inactive	
O=C1O[C@H]([C@H](O)CO)C(O)=C1O	inactive	
CCN(CC)CCOc1ccc(C(=C(Cl)c2ccccc2)c2ccccc2)cc1	inactive	
CCCCC(CC)COP(=O)(OCC(CC)CCCC)OCC(CC)CCCC (centres undefined)	inactive	
CC(=O)CC(c1ccccc1)c1c(O)c2ccccc2oc1=O (centres undefined)	inactive	
C/C=C/c1ccc(OC)cc1	inactive	
O=C(O)c1[nH]n(-c2ccc(S(=O)(=O)O)cc2)c(=O)c1N=Nc1ccc(S(=O)(=O)O)cc1	inactive	
Oc1ccc(O)cc1	inactive	
CC(C)c1cccc(C(C)C)c1	inactive	
NC=O	inactive	
CCc1nc(N)nc(N)c1-c1ccc(Cl)cc1	inactive	
Cn1cnc2c1c(=O)[nH]c(=O)n2C	inactive	
CC(=O)[C@@]1(O)CC[C@H]2[C@@H]3CCC4=CC(=O)CC[C@]4(C)[C@H]3CC[C@@]21C	inactive	
Cc1cn([C@H]2C=C[C@@H](CO)O2)c(=O)[nH]c1=O	inactive	
